Consider 40 compounds from PubChem BioAssay (NCI).

Compounds without any hit were thinned out: in the full panel of roughly 83,000, 20% have a hit.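 Growth was measured after 48 h exposure to one concentration of compound in 96-well plates. Values under 10 count as active.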 Active and inactive are the calls of the source.

The test has as its system OVCAR-4 ovarian. Briefly: NCI-60 one-dose screen, 48 h (100 = growth as untreated, 0 = no growth, -100 = all killed). The following applies: 10 µM unless noted.
As to `O=C(Nc1nc2ccc(C(=O)N3CCN(/C=C/c4ccccc4)CC3)cc2s1)c1ccc(NCCc2ccccc2)c([N+](=O)[O-])c1`, the growth was 42.9% (inactive).
As for `COC12C=C/C(=C(/C(=O)OCc3ccncc3)C(=O)CCCCCCCCC3(OC)C=C/C(=C(/C(=O)OCc4ccncc4)C(=O)CCCCCCCC1)O3)O2`, the figure is -2.29% (active).
As for `Cc1ccc2c(n1)C(=O)C(Br)=C(C1CCCC1)C2=O`, the figure is 112% (inactive).
The value for `C#COc1cccc(Nc2c(C#N)cnc3ncc(NC(=O)CCl)cc23)c1` was 54.5% [6.25 µM] (inactive); that for `COc1cc(-c2csc(NC(=O)c3ccc(N4CCOCC4)c(C(F)(F)F)c3)n2)cc(OC)c1OC` was 23.1% (inactive); that for `CC/C=C\C[C@H](O)C/C=C1/C(=O)C=C[C@@H]1C/C=C\CCCC(=O)N(C)C` was 43.9% (inactive).
Take `Oc1c(I)cc(I)cc1CNCCN(Cc1ccccn1)Cc1ccccn1`: the growth is -48.5% (active).
As for `CC1=C([Se]CC(OC(=O)CC[Se]c2ccccc2)C(=O)NC(C)(C)C)C(=O)c2ccccc2C1=O` (stereo not given), the figure is -83.6% (active).
As for `Cc1cn(-c2cc(NC(=O)c3cncc(C#Cc4cnc(N)c5ncccc45)c3)cc(C(F)(F)F)c2)cn1`, the figure is 76.3% (inactive); as for `CC(C)c1ccc(-n2c(=S)[nH]c3sc4cc(O)ccc4c3c2=O)cc1`, 111% (inactive).
The value for `COc1ccccc1CNc1c2ccccc2nc2ccccc12` was 42.2% (inactive).
As for `COC(=O)c1nc(-c2ccccc2)oc1S(=O)(=O)Cc1ccccc1`, the growth is 101% (inactive).
Turning to `O=C1/C(=C/c2ccccc2Br)COc2ccc(O)cc21`, the growth was 77.8% (inactive).
The value for `C/C(Cc1ccc(Cl)cc1)=C(\c1ccc(O)cc1)c1ccc(Cl)cc1` was 89.3% (inactive).
As for `COC12C=C/C(=C(/C(=O)OCc3ccncn3)C(=O)CCCCCCCCC3(OC)C=C/C(=C(/C(=O)OCc4ccncn4)C(=O)CCCCCCCC1)O3)O2`, the figure is 12.2% (inactive).
`CCc1ccccc1-n1c(-c2ccc(OC)cc2)cc(-c2ccc(OC)cc2)c(C#N)c1=O`: the growth is 85.9% (inactive).
As for `COCCn1cc(-c2csc(-c3cn(C)c4ccc(Br)cc34)n2)c2cccnc21`, the figure is 71% (inactive); as for `C=CCc1c(O)c(C(=O)/C=C/c2ccccc2)c(OC)c2ccoc12`, 49.1% (inactive).
As for `COc1cc(-c2nc3sccn3c2-c2ccnc(NCCNS(=O)(=O)c3ccccc3)n2)ccc1F`, the figure is 52.3% (inactive); as for `O=c1c2cnn(-c3ccccc3)c2n2c(CN3CCOCC3)nnc2n1-c1ccccc1`, 104% (inactive); as for `O=C1C(Cl)=C(Nc2ccc(S(=O)(=O)N3CCOCC3)cc2)C(=O)c2ccccc21`, 86% (inactive).
As for `O=C(COc1ccc(-c2nc3cc(Cl)c(Cl)cc3[nH]2)cc1)N=Nc1c(O)[nH]c2ccc(Cl)cc12`, the figure is 64.2% (inactive).
`CC1CCc2c(C(=O)Nc3ncc(Cc4cccc([N+](=O)[O-])c4)s3)csc2C1` (stereo not given): the growth is 39.3% (inactive).
The value for `CC(C)(Sc1cc(C(C)(C)C)c(O)c(C(C)(C)C)c1)Sc1cc(C(C)(C)C)c(OC(=O)CCCC(=O)O)c(C(C)(C)C)c1` was 67.9% (inactive); that for `CCSc1oc(-c2ccccc2)nc1[P+](c1ccccc1)(c1ccccc1)c1ccccc1` was 13.1% (inactive).
As for `C#CCOC(=O)/C=C/c1cn(-c2ccccc2)nc1-c1ccc(OC)cc1`, the figure is 90.7% (inactive).
As for `Cc1ccc(CNc2ccc3nc(CCC4CCCCC4)[nH]c3c2)cc1`, the figure is 11% (inactive); as for `CCn1c(SCC(=O)N/N=C(\C)c2ccc(Cl)cc2)nc2c1c(=O)n(C)c(=O)n2C`, 99.8% (inactive).
Take `COc1ccc(\C=N/N=C(N)/C(N)=N\N=C/c2ccc(OC)cc2)cc1`: the growth was 117% (inactive).
The value for `c1cc2c(ccc3[nH]c(-c4ccc5[nH]ncc5c4)c4c(c32)CCCC4)n1` was 80.7% (inactive).
The value for `Cc1ccc2c(Cn3cc(CSc4nc5ccccc5o4)nn3)cc(=O)oc2c1` was 107% (inactive); that for `C=C(C)[C@@H]1CCC[C@]2(COS(=O)(=O)c3ccc(C)cc3)CC[C@]3(C)[C@@H](CC[C@@H]4[C@@]5(C)CCCNC(C)(C)[C@@H]5CC[C@]43C)[C@@H]12` was -64.4% (active); that for `COC(=O)c1c(C)c2n(c1C)C(=O)C(c1ccccc1)=C2` was 71.2% (inactive).
As for `COc1cc2cc(NCc3cccc(Cl)c3)nc(C)c2cc1OC`, the growth was 68% (inactive).
As for `CCN(CC)Cc1cc(C=C2C(=O)NC(=S)NC2=O)cc(OC)c1O`, the figure is 122% (inactive).
As for `Cc1cc(=O)oc2cc(OCc3nn4c(Nc5nc6ccccc6s5)c(-c5ccccc5)nc4s3)ccc12`, the figure is 61.4% (inactive); as for `COc1ccc(C(=O)N2c3ccccc3Sc3ccccc32)c(OC)c1`, 57.1% (inactive).
Turning to `Cc1c(-c2ccc(O)cc2)n(Cc2ccc(OCCN3CCCCCC3)cc2)c2ccc(O)cc12`, the growth is 78.1% (inactive).
As for `Cc1ccc(Nn2c(SCC(=O)Nc3nc(-c4ccccc4)cs3)nc(C)c2C)cc1`, the figure is 32% (inactive).
The value for `CC(C)c1ccc(C(=O)Nc2nc3ccc(O)c(CN(C)C)c3s2)cc1` was 74.4% (inactive).
